From PubChem BioAssay (NCI) come the findings set out here.

Among the test systems are NCI-H23 lung; NCI-H226 lung; NCI-H322M lung; HOP-62 NSCLC; NCI-H460 lung; HOP-92 NSCLC; NCI-H522 lung; A549/ATCC NSCLC; 786-0 renal; COLO 205 colon; DU-145 prostate; K-562 leukemia; MALME-3M melanoma; MDA-MB-231 breast; RXF 393 renal; SF-268 CNS; SF-295 CNS; SF-539 CNS; UACC-257 melanoma; M14 melanoma.
Common to all, as to assay: NCI-60 one-dose screen, 48 h (100 = growth as untreated, 0 = no growth, -100 = all killed)
What all share (details): 10 µM unless noted

Each structure is given as a SMILES string. This is part of a sample that, as a whole, favours compounds with a hit. Of some 83,000 tested, about 20% had one in any assay.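 Values shown are percent growth following 48 h exposure of cells in 96-well plates to a single concentration of compound; below 10 was considered active.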 Values without a mark were called inactive. Calls of active or inactive are those of the source.

With `CC(=O)/C(=C\c1c(-c2ccccc2)[nH]c2ccccc12)S(C)(=O)=O`, the growth was 33.7% in the experiment with NCI-H23 lung; 69.1% in the experiment with NCI-H226 lung; 58.2% in the experiment with NCI-H322M lung; 50.5% in the experiment with HOP-62 NSCLC; 4.15% (active) in the experiment with NCI-H460 lung; 42% with HOP-92 NSCLC. The growth in the experiment with NCI-H522 lung is 29.6%; with A549/ATCC NSCLC, 42.8%; in the experiment on 786-0 renal it was 22.8%; in the experiment with COLO 205 colon it was 21.2%; in the experiment on DU-145 prostate it was 13.2%; with K-562 leukemia it was -25.7% (active). Also, the growth is 32.9% in the experiment on MALME-3M melanoma; 32.3% in the experiment with MDA-MB-231 breast; -5.08% (active) with RXF 393 renal; 41.6% in the experiment with SF-268 CNS; 3.77% (active) in the experiment on SF-295 CNS; -34.8% (active) in the experiment with SF-539 CNS. Moreover, the growth in the experiment on UACC-257 melanoma was 59.8%; in the experiment with M14 melanoma, 3.01% (active).
For `C=C1C(=O)O[C@H]2[C@H]1CC/C(COC(=O)c1cc3ccccc3s1)=C\CC[C@@]1(C)O[C@@H]21`, the growth is -46.4% (active) in the experiment on NCI-H23 lung; -51.1% (active) with NCI-H226 lung; -25.8% (active) in the experiment on NCI-H322M lung; -61.6% (active) in the experiment with HOP-62 NSCLC; -57.3% (active) in the experiment on NCI-H460 lung; -74.4% (active) in the experiment with HOP-92 NSCLC. The growth was -70.1% (active) in the experiment on NCI-H522 lung; -51.1% (active) in the experiment with A549/ATCC NSCLC; -83.4% (active) in the experiment on 786-0 renal; -71.3% (active) with COLO 205 colon; -80.6% (active) in the experiment on DU-145 prostate; 2.38% (active) with K-562 leukemia. Besides, the growth is -67.2% (active) with MALME-3M melanoma; -66.1% (active) in the experiment with MDA-MB-231 breast; -88.8% (active) with RXF 393 renal; -60.6% (active) in the experiment with SF-268 CNS; 32% in the experiment with SF-295 CNS; -88.4% (active) in the experiment with SF-539 CNS. Further, the values for the growth in the experiment with UACC-257 melanoma and in the experiment with M14 melanoma were -63.3% (active) and -81.1% (active), respectively.
Turning to `O=[N+]([O-])c1cccc(-c2nc3cc4nc5ccccc5[nH]c4cc3n2)c1`, the growth in the experiment on NCI-H23 lung is 90.1%; in the experiment with NCI-H226 lung, 105%; in the experiment on NCI-H322M lung, 97.7%; with HOP-62 NSCLC, 95.7%; in the experiment with NCI-H460 lung it was 112%; in the experiment on HOP-92 NSCLC, 113%. Moreover, the growth in the experiment on NCI-H522 lung is 92.6%; in the experiment with A549/ATCC NSCLC, 92.6%; in the experiment on 786-0 renal, 91.9%; with COLO 205 colon, 114%; in the experiment with DU-145 prostate, 106%; in the experiment on K-562 leukemia, 90.9%. Moreover, the growth is 113% in the experiment on MALME-3M melanoma; 110% in the experiment on MDA-MB-231 breast; 115% with RXF 393 renal; 98.2% with SF-268 CNS; 100% in the experiment on SF-295 CNS; 106% in the experiment with SF-539 CNS. Further, the growth is 98.3% in the experiment with UACC-257 melanoma and 103% in the experiment with M14 melanoma.
In the case of `O=C(Nc1ccc(OS(=O)(=O)c2ccc(F)cc2)cc1)C1CCCCCC1`, the growth in the experiment with NCI-H23 lung was 83.6%; with NCI-H226 lung, 94.3%; with NCI-H322M lung, 106%; with HOP-62 NSCLC, 98.6%; with NCI-H460 lung it was 95.5%; in the experiment on HOP-92 NSCLC, 83.4%. Moreover, the growth is 81.2% with NCI-H522 lung; 92.5% with A549/ATCC NSCLC; 96.6% with 786-0 renal; 64.6% with COLO 205 colon; 90.6% in the experiment on DU-145 prostate; 55.4% in the experiment on K-562 leukemia. The growth was 99.6% in the experiment on MALME-3M melanoma; 82.7% with MDA-MB-231 breast; 105% in the experiment with RXF 393 renal; 88.2% with SF-268 CNS; 98% in the experiment with SF-295 CNS; 89.7% in the experiment on SF-539 CNS. For the same molecule, the growth is 93.9% in the experiment with UACC-257 melanoma and 85.9% in the experiment with M14 melanoma.
With `C#CCNC(=O)[C@H](CC)[C@H]1CC[C@H](C)[C@H]([C@@H](C)[C@H](O)[C@H](C)C(=O)[C@H](CC)C2O[C@]3(C=CC(=O)[C@]4(CC[C@@](C)([C@H]5CC[C@](O)(CC)[C@H](C)O5)O4)O3)[C@H](C)C[C@@H]2C)O1` (stereo not given in full), the growth in the experiment with NCI-H23 lung was 42.4%; in the experiment on NCI-H226 lung, 57.7%; with NCI-H322M lung, 53.8%; with HOP-62 NSCLC, 61.8%; in the experiment with NCI-H460 lung, 35.5%; in the experiment on HOP-92 NSCLC it was 13.2%. For the same molecule, the growth in the experiment on NCI-H522 lung was 32.3%; in the experiment on A549/ATCC NSCLC, 44%; in the experiment with 786-0 renal, 70.5%; with COLO 205 colon, 10.8%; with DU-145 prostate, 22.6%; in the experiment on K-562 leukemia, 8.66% (active). The growth with MALME-3M melanoma is 48.8%; in the experiment with MDA-MB-231 breast, -0.208% (active); in the experiment with RXF 393 renal it was 14%; with SF-268 CNS, 45.9%; in the experiment with SF-295 CNS, 43.9%; in the experiment on SF-539 CNS it was 6.76% (active). Further, the growth in the experiment on UACC-257 melanoma was 68.1%; in the experiment on M14 melanoma it was -11.9% (active).
For `O=C(CN1C(=O)S/C(=C\C(Cl)=C\c2ccccc2)C1=O)NCCc1ccc(O)cc1`, the growth in the experiment on NCI-H23 lung is 40.2%; in the experiment on NCI-H226 lung, 60.1%; in the experiment with NCI-H322M lung, 75.2%; in the experiment on HOP-62 NSCLC, 43%; in the experiment with NCI-H460 lung, 45.7%; in the experiment with HOP-92 NSCLC, 15.6%. The growth was -6.49% (active) in the experiment on NCI-H522 lung; 48.8% in the experiment on A549/ATCC NSCLC; -17.9% (active) with 786-0 renal; 13.7% with COLO 205 colon; 18.2% with DU-145 prostate; 10.1% in the experiment with K-562 leukemia. The growth was 52.1% in the experiment on MALME-3M melanoma; 30.4% in the experiment with MDA-MB-231 breast; -22.7% (active) in the experiment with RXF 393 renal; 60.7% with SF-268 CNS; 44% in the experiment on SF-295 CNS; 15.6% with SF-539 CNS. The values for the growth in the experiment with UACC-257 melanoma and with M14 melanoma were 60.9% and -26.7% (active), respectively.
On to `COc1cc(-c2nc3sccn3c2-c2ccnc(NCCNS(=O)(=O)c3ccccc3)n2)ccc1F`, for which the growth in the experiment with NCI-H23 lung was 67.6%; in the experiment on NCI-H226 lung, 41.2%; in the experiment with NCI-H322M lung it was 67.7%; with HOP-62 NSCLC, 73.2%; in the experiment with NCI-H460 lung, 60.4%; in the experiment on HOP-92 NSCLC, 47.8%. Also, the growth was 36.2% with NCI-H522 lung; 45.5% with A549/ATCC NSCLC; 61.4% in the experiment on 786-0 renal; 40.4% in the experiment with COLO 205 colon; 61.4% in the experiment with DU-145 prostate; 28.3% in the experiment on K-562 leukemia. The growth with MALME-3M melanoma was 49.2%; in the experiment on MDA-MB-231 breast, 48.8%; in the experiment with RXF 393 renal, 21.5%; in the experiment with SF-268 CNS it was 48.6%; in the experiment with SF-295 CNS, 66.4%; with SF-539 CNS it was 83.8%. Further, the growth in the experiment on UACC-257 melanoma was 62.4%; with M14 melanoma, 38.6%.
On to `COc1c(C(=O)Nc2ccc(C)c(Br)c2)ccc2ccccc12`, for which the growth in the experiment with NCI-H23 lung was 90.6%; with NCI-H226 lung, 103%; in the experiment on NCI-H322M lung it was 104%; with HOP-62 NSCLC, 99.8%; in the experiment with NCI-H460 lung it was 102%; with HOP-92 NSCLC, 105%. The growth in the experiment on NCI-H522 lung is 85%; with A549/ATCC NSCLC it was 87.9%; with 786-0 renal, 96.5%; with COLO 205 colon, 101%; in the experiment with DU-145 prostate, 96.8%; in the experiment on K-562 leukemia, 41.9%. Further, the growth was 84.4% in the experiment on MALME-3M melanoma; 104% in the experiment on MDA-MB-231 breast; 81.1% with RXF 393 renal; 96.5% in the experiment on SF-268 CNS; 90.6% in the experiment on SF-295 CNS; 92.2% in the experiment with SF-539 CNS. For the same molecule, the growth with UACC-257 melanoma was 98.3%; in the experiment on M14 melanoma it was 81.1%.
